From PubChem BioAssay (NCATS)
Records with an inconclusive call do not appear. Calls of active or inactive are those of the source. Calls come from the whole dose curve; as a rule, active = well fitted inhibition curve with a large enough effect; inconclusive = small, poorly fitted or top-dose-only effect; inactive = no such curve, though single readings can be large or run the other way.

test: Primary fluorescence-based thiol-reactive (MSTI) qHTS assay for identification of artifact compounds. (AID 1845221); settings: MSTI thiol-reactivity probe, 1 h; series mostly up to 53.8 µM; activity change, negative = thiol reactive: at the top concentration; note: nearly all actives have a fitted effect of over 65% in size;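 for activity change, negative = thiol reactive: thiol-reactive compounds lower the probe fluorescence signal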
Method in brief: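 Reactivity toward the thiol probe MSTI (4 uM) is scored by fluorescence at Ex/Em 525/598 nm after 1 h at room temperature. Acetyl-MSTI and MSTI define the activity scale.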
Potency is the fitted concentration of half-maximal effect.

SMILES	activity change, negative = thiol reactive	Potency
N#Cc1ccc(C2CCCc3cncn32)cc1 (stereo not given)	-9.08% [at 25.6 µM] (inactive)	–
OC[C@H]1O[C@@H](Oc2cc(O)cc(-c3cc4ccc(O[C@@H]5O[C@H](CO)[C@@H](O)[C@H](O)[C@H]5O)cc4o3)c2)[C@H](O)[C@@H](O)[C@@H]1O	–	10.3 µM (active)
O=C(OC[C@H]1O[C@H](O[C@]2(CO)O[C@H](CO)[C@@H](O)[C@@H]2O)[C@H](O)[C@@H](O)[C@@H]1O)c1ccc(O)cc1	-19.2% [at 25.6 µM] (inactive)	–
CC1(C)CC[C@]2(C(=O)O)CC[C@]3(C)C(=CCC4[C@@]5(C)CC[C@H](O[C@@H]6O[C@H](C(=O)O)[C@@H](O)[C@H](O[C@@H]7O[C@H](CO)[C@H](O)[C@H](O)[C@H]7O)[C@H]6O[C@@H]6O[C@H](CO)[C@@H](O)[C@H](O)[C@H]6O)C(C)(C)C5CC[C@]43C)[C@@H]2C1 (stereo not given in full)	227% [at 6.41 µM] (inactive)	–
COc1c2ccoc2nc2c(OC)c(O[C@@H]3O[C@@H](C)[C@H](O)[C@@H](O[C@@H]4O[C@H](CO)[C@@H](O)[C@H](O)[C@H]4O)[C@H]3OC(C)=O)ccc12	58.7% [at 25.6 µM] (inactive)	–
C/C=C1\[C@H](O[C@@H]2O[C@H](CO)[C@@H](O)[C@H](O)[C@H]2O)OC=C(C(=O)OCCc2ccc(O)cc2)[C@H]1CC(=O)OCCc1ccc(O)cc1	22.1% [at 25.6 µM] (inactive)	–
Nc1ncnc2c1C(=O)N(c1ccc(C3CCC(CC(=O)O)CC3)cc1)CCO2 (stereo not given)	-8.45% (inactive)	–
CC1=CCC2C(C)(C)CCCC2(C)C1CC12OC1C(O)C(CO)=CC2O (stereo not given)	57.5% (inactive)	–
Cc1cn(-c2cc(NC(=O)c3ccc(C)c(Nc4nccc(-c5cnccn5)n4)c3)cc(C(F)(F)F)c2)cn1	-13.3% (inactive)	–
COc1cc2c(cc1O)CC(O)(CO)C(CO)C2c1ccc(OC2OC(CO)C(O)C(O)C2O)c(OC)c1 (stereo not given)	–	10.3 µM (active)
C=C1CC[C@@H]2[C@](C)(CO)[C@H](O[C@@H]3O[C@H](CO)[C@@H](O)[C@H](O)[C@H]3O)CC[C@@]2(C)[C@@H]1C/C=C1/C(=O)OC[C@H]1O	–	6.53 µM (active)
O=C(NCCN1CCCC1)c1cc(-c2ccc(CN3CCOCC3)cc2)nc2ccc(F)cc12	166% [at 25.6 µM] (inactive)	–
CN[C@H](CNC(=O)N1CCC[C@@H]([C@@H](OCCNC(=O)OC)c2cccc(Cl)c2)C1)C[C@H]1CCCOC1	21.2% (inactive)	–
CCC(C)C(N)C(=O)NCCN1CCOCC1 (stereo not given)	-4.87% (inactive)	–
CCC(C)/C=C(C)/C=C/C1=CC2=C(Cl)C(=O)C(C)(OC(C)=O)C(=O)C2=CN1C(CCCN=C(N)N)C(=O)O (stereo not given)	–	1.03 µM (active)
CC1(C)O[C@H]2CC(=O)OC[C@@]23C1=C(O)C(=O)[C@]1(C)C3CC[C@@]2(C)[C@H](c3ccoc3)OC(=O)[C@H]3O[C@]321 (stereo not given in full)	4.97% [at 25.6 µM] (inactive)	–
Cc1cccc(-c2nn3c(c2-c2ccnc4ccc(C(N)=O)cc24)CCC3)n1	15.2% (inactive)	–
CC1(C)CC[C@]2(C(=O)O[C@@H]3O[C@H](CO)[C@@H](O)[C@H](O)[C@H]3O)CC[C@]3(C)C(=CCC4[C@@]5(C)CC[C@H](O[C@@H]6O[C@H](C(=O)O)[C@@H](O)[C@H](O)[C@H]6OC6OC(CO)C(O)C(O)C6O)C(C)(C)C5CC[C@]43C)[C@@H]2C1 (stereo not given in full)	43.7% [at 11.5 µM] (inactive)	–
CCN1CCN(C(=O)N[C@@H](C(=O)N[C@@H]2C(=O)N3[C@@H]2SC(C)(C)[C@@H]3C(=O)O)c2ccccc2)C(=O)C1=O	34.7% (inactive)	–
CCC(C)/C=C(C)/C=C/C1=CC2=C(Cl)C(=O)C(C)(OC(C)=O)C(=O)C2=CN1CCCCC(N)C(=O)O (stereo not given)	–	0.653 µM (active)
CC(C)c1ccc2c(c1)C(=O)CC1C(C)(C(=O)O)CCCC21C (stereo not given)	34.7% (inactive)	–
C=C(C(=O)O)[C@@H]1CC[C@@]2(C)CCC[C@@](C)(O)[C@@H]2C1	-19.1% (inactive)	–
O=C(c1c2ccccc2cc2ccccc12)N1CCC(N2CCC[C@@H](C(=O)N3CCOCC3)C2)CC1	25.6% (inactive)	–
COc1ccc2c(c1)C=C1Cn3c-2c(C2CCCCC2)c2ccc(cc23)C(=O)NS(=O)(=O)N(C)CCOCCN(C)C1=O	58.6% (inactive)	–
Cn1nccc1-c1ccccc1Oc1ccc(S(=O)(=O)Nc2nccs2)cc1C#N	106% (inactive)	–
COc1cccc(C)c1C(=O)O[C@@H]1C[C@H](O[C@H]2[C@H](O)C[C@H](O[C@@H]3CCC[C@H]4[C@H]3C=C[C@@H]3CCCC/C=C/[C@H]5C=C(C(=O)O)[C@@H](C)C[C@@]56OC(=O)C(=C6O)OC(=O)[C@@]34C)O[C@@H]2C)O[C@H](C)[C@H]1O	170% [at 11.5 µM] (inactive)	–
O=C(N[C@@H]1CC[C@@H](c2cccc(F)c2F)CN(CC(F)(F)F)C1=O)N1CCC(n2c(=O)[nH]c3ncccc32)CC1	-2.92% (inactive)	–
C=C1[C@@H]2CC[C@@]3(C)[C@H](c4ccoc4)OC(=O)C[C@]13O[C@H]1CC(=O)C(C)(C)[C@H](C(O)C(=O)OC)[C@]12C (stereo not given in full)	45.2% [at 25.6 µM] (inactive)	–
COc1cc(/C=C/C(=O)O[C@@H]2O[C@H](CO)[C@@H](O)[C@H](O)[C@H]2O)ccc1O	–	4.65 µM (active)
CCOC(=O)CSc1nc2c(sc3ccccc32)c(=O)n1CCCN1CCCC1	2.84% (inactive)	–
